Records with an inconclusive call do not appear. Activity calls are given as the source filed them. Unless noted, the call rests on the fitted dose curve; in most records, active means well fitted curve in the direction sought with a large enough effect; inconclusive means small, poorly fitted or top-dose-only effect, or another doubt; inactive means no such curve, though single readings can be large; an effect the other way counts as inactive or inconclusive. Where a SMILES comes first, the peptide text is derived from it.
Legend:
[1] = biological target: Cytochrome P450 2C9 (Homo sapiens) (UniProt P11712); assay: qHTS Assay for Inhibitors and Substrates of Cytochrome P450 2C9 (AID 883); further: nearly all actives have a fitted effect of over 60% in size; further: potency means the concentration at half of the fitted maximal effect
Procedure, shortened: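 Human CYP2C9 (10nM) with Luciferin-H at 100uM (its KM) in 25mM KPO4; compound preincubated 10 min at 37C, then NADPH regeneration for 60 min at 37C. Luciferin read by luminescence after detection reagent; normalized to 57uM sulphaphenazole as full inhibition.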

[2] = biological target: Cytochrome P450 2C19 (Homo sapiens) (UniProt P33261); assay: qHTS Assay for Inhibitors and Substrates of Cytochrome P450 2C19 (AID 899); further: nearly all actives have a fitted effect of over 60% in size; further: potency means the concentration at half of the fitted maximal effect
Procedure, shortened: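 5 nM human CYP2C19 with 10uM Luciferin-H EGE (at KM) in 50mM KPO4, compound preincubated 10 min at 37C, then NADPH regeneration for 60 min at 37C. Luciferin read by luminescence after detection reagent; normalized to 57uM ketoconazole as full inhibition.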

[3] = biological target: Cytochrome P450 3A4 (Homo sapiens) (UniProt P08684); assay: qHTS Assay for Activators of Cytochrome P450 3A4 (AID 885); further: nearly all actives have a fitted effect of over 65% in size
Procedure, shortened: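 20nM CYP3A4 + 25uM Luciferin-PPXE (=KM), 200mM KPO4; cpd 10 min RT; NADPH regen, 60 min RT; stop w/ detection buffer, 20 min; luminescence. Normalized to 57 uM ketoconazole.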

[4] = biological target: DNA dC->dU-editing enzyme APOBEC-3G (Homo sapiens) (UniProt Q9HC16); assay: qHTS for inhibitors of Vif-A3G interactions: Validation (AID 588379)
Procedure, shortened: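 HeLa cells stably expressing Vif and A3G-eYFP, 700 cells/well, incubated overnight at 37 deg C, then exposed to compound overnight at 37 deg C. Inhibition of Vif-mediated degradation read as increased yellow fluorescence (Ex 488/Em 500-530) by laser-scanning cytometry.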

[5] = biological target: Cytochrome P450 3A4 (Homo sapiens) (UniProt P08684); assay: qHTS Assay for Inhibitors and Substrates of Cytochrome P450 3A4 (AID 884); further: nearly all actives have a fitted effect of over 50% in size; further: potency means the concentration at half of the fitted maximal effect
Procedure, shortened: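 20 nM human CYP3A4 with 25 uM Luciferin-PPXE (at KM) in 200 mM KPO4, preincubated 10 min with compound; NADPH regeneration started a 60 min RT reaction. Luciferin detected by luminescence, normalized to 57 uM ketoconazole as full inhibition.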

[6] = biological target: Luciferin 4-monooxygenase (Photinus pyralis) (UniProt P08659); assay: Biochemical firefly luciferase enzyme assay for NPC (AID 624030);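 further: purified P. pyralis luciferase at 10 nM with luciferin and ATP substrate; nearly all actives have a fitted effect of over 70% in size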
Procedure, shortened: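 Purified P. pyralis luciferase at 10 nM in 50 mM Tris Acetate (final), luminescence read within 5 minutes of enzyme addition to compounds. Activity normalised to PTC124 versus DMSO; concentration-response curves classed by r2, magnitude and activity.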

[7] = S16 Schwann cell viability assay (CellTiter-Glo assay) (AID 624031);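 further: cellular ATP luminescence as a viability measure; nearly all actives have a fitted effect of over 70% in size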
Procedure, shortened: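 Untransfected S16 rat Schwann cells; compound 24 h, 37 °C/5% CO2; CellTiter-Glo ATP luminescence. % activity vs no-cell wells and DMSO controls (0%); concentration-effect curves classed by r2, response magnitude, activity.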

[8] = S16 Schwann cell PMP22 intronic element beta-lactamase assay (AID 624044; calls by dose curve; further: nearly all actives have a fitted effect of over 15% in size); details: S16 rat Schwann cells, PMP22 element beta-lactamase FRET, 24 h; ratio activity, negative = inhibition: at 38.3 µM (top of the series)
Procedure, shortened: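 Rat S16 Schwann cells with beta-Lac driven by a PMP22 intronic element, compound-treated 24 h at 37 °C. LiveBLAzer FRET B/G read: 460 nm normalized to potassium clavulanate vs DMSO; 535 nm FRET as viability; concentration-effect curves classified.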

[9] = test system: AA1029; assay: qHTS profiling for inhibitors of Plasmodium falciparum proliferation (AID 504749); further: nearly all actives have a fitted effect of over 60% in size; details: P. falciparum in erythrocytes, SYBR Green DNA, 72 h; series mostly up to 28.7 µM
Procedure, shortened: (§1)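 P. falciparum-infected erythrocytes (0.3% parasitemia, 2.5% hematocrit) incubated with compound 72 h at 37 C, 5% CO2. Parasite DNA detected by SYBR Green after lysis, overnight at room temperature; normalised to 0.29 uM artemisinin and DMSO.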

[10] = test system: CP260; assay: as above; details: P. falciparum in erythrocytes, SYBR Green DNA, 72 h; series mostly up to 28.7 µM
Procedure, shortened: as §1

[11] = test system: ICS; assay: as above; details: P. falciparum in erythrocytes, SYBR Green DNA, 72 h; series mostly up to 28.7 µM
Procedure, shortened: as §1

[12] = test system: N140; assay: as above; details: P. falciparum in erythrocytes, SYBR Green DNA, 72 h; series mostly up to 28.7 µM
Procedure, shortened: as §1

[13] = test system: TAB165; assay: as above; details: P. falciparum in erythrocytes, SYBR Green DNA, 72 h; series mostly up to 28.7 µM
Procedure, shortened: as §1

[14] = S16 Schwann cell PMP22 intronic element firefly luciferase assay (AID 624032); further: nearly all actives have a fitted effect of over 30% in size
Procedure, shortened: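 Rat S16 Schwann cells stably carrying firefly luciferase driven by a PMP22 intronic element, in 10% FBS, treated 24 h at 37 C. ONE-Glo luminescence normalized to PTC124 control and DMSO (0%); curves classed by r2, magnitude and activity.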

[15] = biological target: Ubiquitin carboxyl-terminal hydrolase 1 (Homo sapiens) (UniProt O94782); assay: Inhibitors of USP1/UAF1: Pilot qHTS (AID 504865); further: nearly all actives have a fitted effect of over 35% in size; further: potency means the concentration at half of the fitted maximal effect
Procedure, shortened: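 1nM USP1/UAF1 + cpd, 15 min RT; start w/ Ub-Rho 150nM final; kinetic FL 480/540 nm, 6 reads q60 s. Buffer 50mM HEPES pH 7.8, 0.5mM EDTA, 1mM TCEP, 0.01% Tween-20, 0.1 mg/ml BSA.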

[16] = test system: CP215; assay: qHTS profiling for inhibitors of Plasmodium falciparum proliferation (AID 504749); further: nearly all actives have a fitted effect of over 60% in size; details: P. falciparum in erythrocytes, SYBR Green DNA, 72 h; series mostly up to 28.7 µM
Procedure, shortened: as §1

[17] = test system: CP335; assay: as above; details: P. falciparum in erythrocytes, SYBR Green DNA, 72 h; series mostly up to 28.7 µM
Procedure, shortened: as §1

[18] = test system: PC26; assay: as above; details: P. falciparum in erythrocytes, SYBR Green DNA, 72 h; series mostly up to 28.7 µM
Procedure, shortened: as §1

[19] = Confirmation and Secondary Assay for Modulators of Hemoglobin Beta Chain Splicing at IVS2 654 locus (AID 910);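 further: HeLa cells stably carrying EGFP split by mutant beta-globin IVS2-654 intron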
Procedure, shortened: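 HeLa cells stably expressing EGFP interrupted by β-globin IVS2-654 intron, seeded overnight in Opti-MEM/2% FCS, then treated 2 days at 37 °C. Restored splicing read as total peak GFP intensity per well by laser scanning cytometry (488 nm excitation, 500–520 nm emission); 500 nM antisense PNA as control.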

[20] = Confirmation and Secondary Assay for Modulators of Hemoglobin Beta Chain Splicing at IVS2 705 locus (AID 930);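 further: HeLa cells stably expressing the EGFP-705 splicing reporter; GFP fluorescence per well restored by corrected splicing of the IVS2-705 intron in EGFP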
Procedure, shortened: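 Read-out: total peak GFP fluorescence per well (488 nm excitation, 500-520 nm emission) by laser-scanning cytometry. Cells: HeLa EGFP-705 splicing reporter, 2 days compound exposure in Optimem/2% FCS.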

Measured: Potency

Cytochrome P450 2C19 (Homo sapiens), sequence (P33261 whole entry, looked up): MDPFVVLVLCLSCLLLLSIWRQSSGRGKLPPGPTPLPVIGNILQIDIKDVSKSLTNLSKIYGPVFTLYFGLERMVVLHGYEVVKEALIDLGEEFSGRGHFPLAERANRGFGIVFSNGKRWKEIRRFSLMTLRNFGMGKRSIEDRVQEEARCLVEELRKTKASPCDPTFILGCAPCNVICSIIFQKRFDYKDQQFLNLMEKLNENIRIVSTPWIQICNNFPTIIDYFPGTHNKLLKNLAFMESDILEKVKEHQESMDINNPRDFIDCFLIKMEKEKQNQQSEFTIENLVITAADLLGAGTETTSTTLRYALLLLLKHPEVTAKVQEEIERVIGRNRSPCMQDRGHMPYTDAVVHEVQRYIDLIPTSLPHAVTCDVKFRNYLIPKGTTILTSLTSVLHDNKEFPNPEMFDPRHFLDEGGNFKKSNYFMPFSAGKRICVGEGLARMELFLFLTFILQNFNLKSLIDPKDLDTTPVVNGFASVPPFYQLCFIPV
Cytochrome P450 3A4 (Homo sapiens), sequence (P08684 whole entry, looked up): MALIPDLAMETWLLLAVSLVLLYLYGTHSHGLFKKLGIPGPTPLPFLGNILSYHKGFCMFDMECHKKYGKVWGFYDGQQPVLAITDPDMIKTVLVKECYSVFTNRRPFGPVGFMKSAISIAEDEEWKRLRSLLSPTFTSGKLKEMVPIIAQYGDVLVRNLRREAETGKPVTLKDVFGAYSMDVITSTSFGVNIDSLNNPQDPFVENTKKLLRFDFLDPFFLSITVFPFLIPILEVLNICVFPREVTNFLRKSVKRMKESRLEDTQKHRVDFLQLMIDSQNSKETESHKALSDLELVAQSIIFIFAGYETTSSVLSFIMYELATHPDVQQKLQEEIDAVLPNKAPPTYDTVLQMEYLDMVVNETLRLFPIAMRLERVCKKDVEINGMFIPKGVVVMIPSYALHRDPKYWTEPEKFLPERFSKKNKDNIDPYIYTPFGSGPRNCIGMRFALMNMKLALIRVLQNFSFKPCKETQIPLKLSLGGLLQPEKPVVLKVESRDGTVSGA
Cytochrome P450 2C9 (Homo sapiens), sequence (P11712 whole entry, looked up): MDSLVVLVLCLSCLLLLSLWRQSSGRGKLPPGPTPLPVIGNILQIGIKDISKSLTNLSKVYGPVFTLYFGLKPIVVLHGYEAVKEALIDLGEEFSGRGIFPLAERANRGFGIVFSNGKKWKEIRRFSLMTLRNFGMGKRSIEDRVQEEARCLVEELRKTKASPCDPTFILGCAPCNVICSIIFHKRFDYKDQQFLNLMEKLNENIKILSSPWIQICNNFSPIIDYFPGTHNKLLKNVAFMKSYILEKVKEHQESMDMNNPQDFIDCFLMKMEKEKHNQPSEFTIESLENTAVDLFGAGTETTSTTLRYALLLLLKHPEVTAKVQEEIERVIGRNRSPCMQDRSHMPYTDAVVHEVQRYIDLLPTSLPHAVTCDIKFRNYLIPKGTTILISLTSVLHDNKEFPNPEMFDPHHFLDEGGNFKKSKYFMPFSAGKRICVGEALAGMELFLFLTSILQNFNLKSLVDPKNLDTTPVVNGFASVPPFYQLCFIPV
DNA dC->dU-editing enzyme APOBEC-3G (Homo sapiens), sequence (Q9HC16 whole entry, looked up): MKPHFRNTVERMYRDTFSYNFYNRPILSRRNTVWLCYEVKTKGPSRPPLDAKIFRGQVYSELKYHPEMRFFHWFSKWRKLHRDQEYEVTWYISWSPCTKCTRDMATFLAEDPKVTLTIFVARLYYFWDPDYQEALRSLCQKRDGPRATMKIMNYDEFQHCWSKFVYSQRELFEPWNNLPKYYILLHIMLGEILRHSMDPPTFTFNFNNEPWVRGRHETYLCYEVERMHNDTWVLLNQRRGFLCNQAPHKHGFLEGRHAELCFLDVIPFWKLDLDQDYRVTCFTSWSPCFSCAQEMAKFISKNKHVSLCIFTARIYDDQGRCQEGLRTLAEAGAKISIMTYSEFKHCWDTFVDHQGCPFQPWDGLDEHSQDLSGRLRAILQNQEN
Ubiquitin carboxyl-terminal hydrolase 1 (Homo sapiens), sequence (O94782 whole entry, looked up): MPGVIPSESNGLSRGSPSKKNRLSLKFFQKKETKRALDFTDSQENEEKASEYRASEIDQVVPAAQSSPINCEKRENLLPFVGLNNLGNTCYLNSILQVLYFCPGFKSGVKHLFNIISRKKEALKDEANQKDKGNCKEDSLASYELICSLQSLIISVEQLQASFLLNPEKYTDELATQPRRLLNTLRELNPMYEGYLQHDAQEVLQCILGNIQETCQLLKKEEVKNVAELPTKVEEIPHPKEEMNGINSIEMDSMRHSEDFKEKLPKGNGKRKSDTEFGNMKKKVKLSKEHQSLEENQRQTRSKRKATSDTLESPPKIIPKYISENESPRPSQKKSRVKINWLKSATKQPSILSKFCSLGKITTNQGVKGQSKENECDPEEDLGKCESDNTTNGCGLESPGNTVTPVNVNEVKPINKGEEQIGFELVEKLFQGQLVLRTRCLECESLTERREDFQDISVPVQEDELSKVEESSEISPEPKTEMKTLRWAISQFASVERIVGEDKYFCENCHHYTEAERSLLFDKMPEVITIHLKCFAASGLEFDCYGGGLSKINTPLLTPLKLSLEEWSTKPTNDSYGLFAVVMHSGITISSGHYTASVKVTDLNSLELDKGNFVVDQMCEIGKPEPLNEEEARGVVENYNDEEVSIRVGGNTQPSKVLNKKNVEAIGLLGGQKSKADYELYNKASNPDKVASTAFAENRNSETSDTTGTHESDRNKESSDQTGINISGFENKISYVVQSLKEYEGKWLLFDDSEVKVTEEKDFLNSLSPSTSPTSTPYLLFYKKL
Luciferin 4-monooxygenase (Photinus pyralis), sequence (P08659 whole entry, looked up): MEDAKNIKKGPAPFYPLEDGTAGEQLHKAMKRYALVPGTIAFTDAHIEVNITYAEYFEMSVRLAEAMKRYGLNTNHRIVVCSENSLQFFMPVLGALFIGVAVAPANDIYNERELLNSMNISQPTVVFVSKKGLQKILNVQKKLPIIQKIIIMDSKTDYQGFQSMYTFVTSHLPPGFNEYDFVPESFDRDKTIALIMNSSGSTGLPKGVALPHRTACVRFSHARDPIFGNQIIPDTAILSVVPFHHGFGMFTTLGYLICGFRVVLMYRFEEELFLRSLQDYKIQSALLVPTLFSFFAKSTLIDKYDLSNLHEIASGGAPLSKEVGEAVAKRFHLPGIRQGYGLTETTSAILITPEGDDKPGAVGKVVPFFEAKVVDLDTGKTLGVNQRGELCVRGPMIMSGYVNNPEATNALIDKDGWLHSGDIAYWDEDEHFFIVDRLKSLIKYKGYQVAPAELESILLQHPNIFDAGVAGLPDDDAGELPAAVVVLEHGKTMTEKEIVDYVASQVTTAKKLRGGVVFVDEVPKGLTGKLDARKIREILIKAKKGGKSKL

C[C@@H]1O[C@@H](OC[C@@H]2O[C@@H](Oc3c(-c4ccc(O)c(O)c4)oc4cc(O)cc(O)c4c3=O)[C@H](O)[C@H](O)[C@@H]2O)[C@H](O)[C@H](O)[C@@H]1O
inactive: [1] | [2]

CC(=O)Oc1cc(OC(C)=O)c2c(=O)cc(-c3ccc(OC(C)=O)c(OC(C)=O)c3)oc2c1
inactive: [3] | [2] | [4]

O=c1c(O)c(-c2ccccc2)oc2cc(O)cc(O)c12
inactive: [3] | [4]
active: [1] 3.16 µM | [5] 15.8 µM | [2] 3.98 µM

CC(=O)OC[C@@H]1O[C@@H](Oc2cc(OC(C)=O)c3c(=O)cc(-c4ccc(OC(C)=O)c(OC(C)=O)c4)oc3c2)[C@H](OC(C)=O)[C@H](OC(C)=O)[C@@H]1OC(C)=O
inactive: [1] | [2]

COc1ccccc1C[C@@H](Cc1nc2ccccc2[nH]1)c1nc2ccccc2[nH]1
active: [1] 12.6 µM | [2] 1.58 µM

CC(C)C1=CC2=CC[C@H]3[C@@](C)(CCC[C@]3(C)C(=O)O)[C@@H]2CC1
active: [1] 12.6 µM | [2] 25.1 µM

C[C@@H]1C[C@@]2(C)Oc3ccccc3[C@H]3OC[C@]1(COC(=O)Nc1ccccc1)[C@@H](C)[C@@H]32
active: [1] 20 µM | [2] 10 µM

CC1(C)CCC(C)(C)c2cc(C(=O)Nc3ccc(C(=O)O)cc3)ccc21
inactive: [4]

COc1ccc(-c2oc3cc(OC)c(OC(C)=O)c(OC)c3c(=O)c2OC)cc1OC(C)=O
inactive: [3] | [2] | [4]
active: [5] 5.01 µM

COc1cc([C@@H]2Oc3cc([C@H]4Oc5cc(O)cc(O)c5C(=O)[C@H]4O)ccc3O[C@H]2CO)ccc1O
inactive: [3] | [4]

O[C@@H]1CC[C@H]2Cc3ccccc3N=C21
inactive: [1] | [2]

C=C[C@@](C)(O)CC[C@H]1[C@]2(C)CCCC(C)(C)[C@H]2CC[C@]1(C)O
active: [2] 2 µM

CCCC[C@H]1C(=O)N(c2ccccc2)N(c2ccc(O)cc2)C1=O
inactive: [3] | [6] | [7] | [8] | [9] | [10] | [11] | [12] | [13]

O=c1cc(-c2ccccc2O)oc2c1ccc1ccccc12
inactive: [1] | [3] | [4]

O=c1cc(-c2ccccc2)oc2c1ccc1ccccc12
active: [5] 12.6 µM | [2] 2 µM
inactive: [3] | [4]

Cc1c(C(=O)O)c(O)cc2c1C(=O)c1c(O)c([C@@H]3O[C@H](CO)[C@@H](O)[C@H](O)[C@@H]3O)c(O)c(O)c1C2=O
inactive: [1] | [2]

C[C@@](Cc1ccccc1)(NC(=O)CN)c1ccccc1
inactive: [4] | [6] | [7] | [14]

CCCC[C@H](CC)CN=C(N)NC(N)=NCCCCCCN=C(N)NC(N)=NC[C@@H](CC)CCCC
active: [15] 28.2 µM

N[C@@H](Cc1c[nH]c2ccccc12)C(=O)NCC(=O)O (H-Trp-Gly-OH)
inactive: [1] | [2]

CN1CCc2cc3c(cc2C(=O)Cc2ccc4c(c2C1)OCO4)OCO3
active: [2] 10 µM
inactive: [1] | [3] | [4]

CC1(C)CCC[C@@]2(C)[C@@H]1CC[C@]1(C)OC(=O)C[C@@H]21
active: [2] 15.8 µM

COc1cc2c(cc1OC)C(=O)N(C)CC2
inactive: [5] | [2] | [4]

C=C[C@@]1(C)C=C2CC[C@@H]3[C@](C)(CCC[C@@]3(C)C(=O)O)[C@H]2CC1
active: [1] 6.31 µM

O=C1C[C@H](c2ccccc2)Oc2cc(O)cc(O)c21
inactive: [3] | [4]

CC1CCC(C(C)C)C(O)C1 (stereo not given)
not listed: [1] | [2] | [3] | [4] | [5] | [19] | [20]
inactive: all other assays above

CC(c1ncncc1F)[C@](O)(Cn1cncn1)c1ccc(F)cc1F (stereo not given in full)
not listed: [1] | [2] | [3] | [4] | [5] | [19] | [20]
inactive: all other assays above

CC(=O)OCC1=C(C(=O)O)N2C(=O)C(NC(=O)CSc3ccncc3)[C@@H]2SC1 (stereo not given in full)
inactive: [19] | [20]

CC(=O)NC[C@@H]1CN(c2ccc(N3CCOCC3)c(F)c2)C(=O)O1
not listed: [1] | [2] | [3] | [4] | [5] | [19] | [20]
inactive: all other assays above

CC12C=CC(=O)C=C1[C@@H](F)CC1C2C(O)CC2(C)C1CC[C@]2(O)C(=O)CO (stereo not given in full)
not listed: [1] | [2] | [3] | [4] | [5] | [8] | [19] | [20]
inactive: all other assays above

C[C@@H]1C(SC2Cn3cnc[n+]3C2)=C(C(=O)[O-])N2C(=O)[C@H]([C@@H](C)O)[C@@H]12 (stereo not given in full)
not listed: [1] | [2] | [3] | [4] | [5] | [8] | [19] | [20]
inactive: all other assays above

OC[C@@H]1O[C@](CO)(O[C@H]2O[C@H](CO)[C@@H](O)[C@H](O)[C@H]2O)[C@H](O)[C@H]1O
inactive: [15] | [6] | [7] | [9] | [16] | [10] | [17] | [11] | [12] | [18] | [13]

From PubChem BioAssay (NCATS)
